Results taken from PubChem BioAssay (NCI).
Compounds without any hit were thinned out: in the full panel of roughly 83,000, 20% have a hit.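 Compound tested at a single concentration for 48 hours in 96-well plates; a percent growth value below 10 was scored as active.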 Unmarked numbers belong to inactive results. Active and inactive are the calls of the source.

Key:
Assay in all cases: NCI-60 one-dose screen, 48 h (100 = growth as untreated, 0 = no growth, -100 = all killed)
Conditions in all cases: 10 µM unless noted
HCT-15 colon = system: HCT-15 colon
HT29 colon = system: HT29 colon
SNB-75 CNS = system: SNB-75 CNS
U251 CNS = system: U251 CNS
PC-3 prostate = system: PC-3 prostate
SK-MEL-5 melanoma = system: SK-MEL-5 melanoma
UACC-62 melanoma = system: UACC-62 melanoma
LOX IMVI melanoma = system: LOX IMVI melanoma
SK-MEL-28 melanoma = system: SK-MEL-28 melanoma
SK-MEL-2 melanoma = system: SK-MEL-2 melanoma
EKVX NSCLC = system: EKVX NSCLC
SN12C renal = system: SN12C renal
UO-31 renal = system: UO-31 renal
TK-10 renal = system: TK-10 renal
ACHN renal = system: ACHN renal
CAKI-1 renal = system: CAKI-1 renal
A498 renal = system: A498 renal
CCRF-CEM leukemia = system: CCRF-CEM leukemia
MOLT-4 leukemia = system: MOLT-4 leukemia
SNB-19 CNS = system: SNB-19 CNS

| SMILES | growth (HCT-15 colon) | growth (HT29 colon) | growth (SNB-75 CNS) | growth (U251 CNS) | growth (PC-3 prostate) | growth (SK-MEL-5 melanoma) | growth (UACC-62 melanoma) | growth (LOX IMVI melanoma) | growth (SK-MEL-28 melanoma) | growth (SK-MEL-2 melanoma) | growth (EKVX NSCLC) | growth (SN12C renal) | growth (UO-31 renal) | growth (TK-10 renal) | growth (ACHN renal) | growth (CAKI-1 renal) | growth (A498 renal) | growth (CCRF-CEM leukemia) | growth (MOLT-4 leukemia) | growth (SNB-19 CNS) |
| --- | --- | --- | --- | --- | --- | --- | --- | --- | --- | --- | --- | --- | --- | --- | --- | --- | --- | --- | --- | --- |
| O=C(CSc1nnc(-c2ccc(-c3nc4ccc(Cl)cc4[nH]3)cc2)o1)Nc1ccc(Br)cc1 | 18.6% | 28.6% | 46% | -89.8% (active) | -29.1% (active) | -6.99% (active) | -53.4% (active) | -100% (active) | -80.6% (active) | 5.03% (active) | 41.9% | -22.3% (active) | 36.6% | 75.9% | -69.1% (active) | -25.1% (active) | 162% | 9.42% (active) | 13.9% | – |
| S=C(Nc1ccc(OCc2nc3ccc(Cl)cc3[nH]2)cc1)NC1CCCCC1 | -63.4% (active) | -47.2% (active) | 10.7% | -48.1% (active) | 17.6% | -96.6% (active) | -12.7% (active) | -100% (active) | – | -44.9% (active) | -7.76% (active) | -80.6% (active) | -7.63% (active) | -10.8% (active) | -16% (active) | -5.65% (active) | -1.77% (active) | 5.6% (active) | 1.31% (active) | – |
| COc1ccc(C(=O)c2cc(C(C)=O)c3c(C)cc(C)cn23)cc1 | 65.9% | 72.5% | 2.27% (active) | 32.4% | – | 33.6% | 63.4% | 54.9% | – | 70.9% | 49.4% | 55% | 67.5% | 57.4% | 56.6% | 38.6% | 86.1% | 104% | 82.3% | – |
| Cn1cc(-c2cc(N)n3nc(-c4c[nH]c5ccc(F)cc45)cc3n2)c2cc(Br)cnc21 | -11.7% (active) | 25.8% | 134% | 22.4% | 53.8% | 78.8% | 73.7% | -56.8% (active) | 80% | 87.3% | 65.5% | 69.3% | 47.3% | 90.9% | 39.5% | 46% | 109% | -42.9% (active) | -10.4% (active) | – |
| CCOc1ccccc1NC(=O)N/C(N)=N/c1nc2ccccc2s1 | 2.52% (active) | -48.7% (active) | 32.8% | 10.4% | 23.3% | -40.9% (active) | 28.1% | 0.997% (active) | 54.3% | 38.7% | 42.9% | 8.49% (active) | 44.6% | 63% | 18.5% | 17.8% | – | 0.25% (active) | – | – |
| CC(C)CN1C(=O)/C(=C\C(=O)c2cc3ccccc3oc2=O)c2ccccc21 | 45.3% | 114% | 82.6% | 106% | 96.6% | 97% | 83.2% | 85.7% | 90.1% | 101% | 94.7% | 89.9% | 52.1% | 98.2% | 30.6% | 81.2% | 149% | 37.2% | 40% | – |
| O=C(N=Nc1c(O)[nH]c2ccc(Br)cc12)c1ccc2nc(-c3ccc(Cl)cc3)[nH]c2c1 | 58.9% | 10.7% | -18% (active) | – | 10% | 37.3% | -74.8% (active) | -100% (active) | -96.3% (active) | 2.45% (active) | -14.1% (active) | -50.8% (active) | 73.2% | 54.3% | 50.5% | 68.1% | 115% | 7.74% (active) | -0.379% (active) | – |
| C=CC[n+]1cccc2c3ccccc3ccc21 | 94.7% | – | 49.8% | 16.6% | 43.7% | -39.8% (active) | 61% | 61.8% | 69% | 63.3% | 23.7% | 8.67% (active) | 56.5% | 67.1% | 88% | 60.6% | 48.6% | 47.3% | 47.9% | 26.5% |
| Nc1nc2cc(-c3ccc4ncnc(NCc5ccccc5)c4c3)ccc2o1 | 14.1% | – | -83.9% (active) | 9.55% (active) | 25.2% | 0.196% (active) | 77.1% | -86.1% (active) | 10.7% | 42.2% | 0.598% (active) | -33.7% (active) | -73.4% (active) | -28.5% (active) | -62.4% (active) | -24.9% (active) | 41.6% | 29.6% | -20.1% (active) | 23% |
| FC(F)(F)CN1CCN(CCn2c(C(F)(F)F)cc3c(Cl)ncnc32)CC1 | -56.7% (active) | – | -32.1% (active) | -12.6% (active) | – | 9.63% (active) | 28.4% | -96.7% (active) | 31.3% | -89.4% (active) | 70.8% | 34.8% | -95.1% (active) | 114% | -63% (active) | 24.1% | 104% | -16.8% (active) | – | -87.5% (active) |
| CN1CCN(C(=O)Oc2cc3c(c4ccccc24)[C@H](CCl)CN3C(=O)c2cc3cc(OCCCN4CCC4)ccc3[nH]2)[C@@H]2CSSC[C@H]21 | – | 2.15% (active) | -64.6% (active) | -42.8% (active) | -12.2% (active) | -74.1% (active) | -81.9% (active) | -61.6% (active) | -39.5% (active) | -83.7% (active) | -50.6% (active) | -75.8% (active) | -0.968% (active) | 11.7% | -22.8% (active) | 1.34% (active) | -18.7% (active) | -28% (active) | – | -64.6% (active) |
| COc1ccc(N=Nc2c(N)nn3c(-c4ccc([N+](=O)[O-])cc4)ccnc23)cc1 | 101% | – | 85.4% | 107% | 101% | 94.2% | 94.5% | 99.9% | 101% | 106% | 97.5% | 92.7% | 97.1% | 113% | 107% | 88.9% | 114% | 92% | 96% | 108% |
| COc1ccc2c(c1)C(=O)N(C)C2C1c2c(cc3c(c2OC)OCO3)CCN1C (centres undefined) | 22.5% | – | 37.3% | 42.7% | 46.9% | 24.9% | 26.8% | 46.7% | 55.9% | 57.5% | 62.6% | 76.9% | 49.4% | 78.6% | 46.5% | 31.6% | 91.5% | 66.3% | 46.4% | 49.1% |
| COc1ccc2[nH]c(=O)c(CSc3ccccc3Nc3nccc(-c4ccc5c(c4)OCO5)n3)cc2c1 | 74.3% | – | 71.8% | – | 68.1% | 58.9% | 79.2% | 89.6% | 95.9% | 95.6% | 88% | 89.4% | 75.8% | 99.7% | 90.4% | 68.5% | 107% | 69.8% | 50.1% | 81.6% |
| Cn1cc(Nc2ncnc(-c3ccc(N4CCCC4)c(C#N)c3)n2)cn1 | 40.8% | – | 30.8% | 94.3% | 78.8% | 49% | 59.4% | 48.9% | 88.3% | 88.4% | 95.3% | 70.7% | 41.9% | 66.2% | 52.3% | 22.4% | 42.6% | 72.2% | 65.5% | 92.4% |
| CCCN(CCC)S(=O)(=O)c1ccc(C(=O)O)cc1.CCCN(CCC)S(=O)(=O)c1ccc(C(=O)O)cc1.[Cl][Pt+2][Cl].[NH2-].[NH2-] | 87.8% | – | 1.96% (active) | -27.5% (active) | 39.7% | -91.2% (active) | -90.2% (active) | -9.75% (active) | 1.28% (active) | -31.6% (active) | 44.8% | 12.4% | 98.4% | 109% | 13.4% | 32.4% | 91.5% | 50.4% | -2.08% (active) | 26.7% |
